Measured values published in PubChem BioAssay (EPA / NIEHS).
Several values for one entry are separate records, joined by “and”; a condition that tells them apart may be missing. Equal values may be shown once. The source holds several records for some structures; these can differ, active in one and inactive in another. Activity calls are given as the source filed them. How the source made its calls: active means hit-call score of the fitted dose curve at least 0.9, where 1 is the maximum; inactive means score below 0.9.

Tests used:
[1] = ATG_ISRE_CIS: Attagene CIS-FACTORIAL HepG2 Assay for human Interferon Regulatory Factor 1 (IRF1) binding to an Interferon-Stimulated Response Element (ISRE) (AID 2282948); details: HepG2 ISRE cis-reporter (Attagene), mRNA transcription readout; actives raise or lower the signal
Summary of the method: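 Endogenous transcription factor activity read as reporter transcript abundance via RT-PCR and capillary electrophoresis. HepG2 cells transiently transfected, 24 h chemical exposure. Gain or loss fitted against DMSO baseline.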

[2] = ATG_M_32_CIS: Attagene CIS-FACTORIAL HepG2 Assay for M32 Transcription Factor (Internal Marker) (AID 2282949); details: HepG2 Attagene cis-factorial M32 reporter, mRNA; actives raise or lower the signal;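 further: background control marker of the multiplexed CIS panel rather than a real target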
Summary of the method: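 HepG2 human liver cells transiently transfected with cis-promoter-driven multiple reporter transcription units, dosed 24 h. Reporter mRNA quantified by RT-PCR, FAM-labelled primer extension, HpaI digest and capillary electrophoresis; bidirectional fit versus DMSO baseline.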

[3] = ATG_M_06_CIS: Attagene CIS-FACTORIAL HepG2 Assay for M06 Transcription Factor (Internal Marker) (AID 2282950); details: HepG2 Attagene CIS-FACTORIAL M06 internal marker reporter; actives raise or lower the signal
Summary of the method: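 Internal background marker within multiplexed cis-reporter HepG2 system. Cells transiently transfected, dosed 24 h; reporter mRNA measured by RT-PCR, HpaI digestion and capillary electrophoresis. Bidirectional fit relative to DMSO.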

[4] = target: Hypoxia-inducible factor 1-alpha (Homo sapiens) (UniProt Q16665); assay: ATG_HIF1a_CIS: Attagene CIS-FACTORIAL HepG2 Assay for human Hypoxia Inducible Factor 1 (HIF1A) (AID 2282951); details: HepG2 Attagene cis-factorial HIF1a reporter transcription; actives raise or lower the signal
Summary of the method: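 Cis-element reporter constructs were transiently transfected into HepG2 cells, which were treated for 24 h; reporter RNA was reverse-transcribed, amplified, labelled and resolved by capillary electrophoresis.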

[5] = target: Heat shock factor protein 1 (Homo sapiens) (UniProt Q00613); assay: ATG_HSE_CIS: Attagene CIS-FACTORIAL HepG2 Assay for human Heat Shock Transcription Factor 1 (HSE) (AID 2282953); details: HepG2 HSE cis-reporter, Attagene RNA transcription; actives raise or lower the signal
Summary of the method: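 HepG2 cells transfected with cis-promoter reporter units sensing endogenous transcription factor activity; reporter mRNA quantified 24 h post-dose by RT-PCR and capillary electrophoresis of 6-FAM-labelled products. Bidirectional fitting against DMSO.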

[6] = ATG_MRE_CIS: Attagene CIS-FACTORIAL HepG2 Assay for human Metal Responsive Element (MRE) (AID 2282954); details: HepG2 MRE cis-reporter transcription, Attagene multiplex; actives raise or lower the signal
Summary of the method: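 Measured here is mRNA induction from an MRE cis-element reporter in HepG2 after 24 h, quantified by fluorescence of labelled RT-PCR products on capillary electrophoresis; gain- and loss-of-signal fits use DMSO as baseline.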

[7] = target: Paired box protein Pax-6 (Homo sapiens) (UniProt P26367); assay: ATG_Pax6_CIS: Attagene CIS-FACTORIAL HepG2 Assay for human Paired Box 6 (PAX6) (AID 2282956); details: HepG2 CIS-FACTORIAL PAX6 reporter transcription, RNA readout; actives raise or lower the signal
Summary of the method: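 Read-out is reporter transcript level, measured by RT-PCR with fluorescent primer extension and capillary electrophoresis after 24 h dosing of transfected HepG2 cells. Activity in either direction fitted relative to DMSO control.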

[8] = ATG_PXRE_CIS: Attagene CIS-FACTORIAL HepG2 Assay for human Pregnane X Receptor Element (PXRE) (AID 2282957); details: HepG2 Attagene CIS-FACTORIAL PXRE reporter, mRNA; actives raise or lower the signal
Summary of the method: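 Reporter transcripts under endogenous PXR-responsive cis-regulation quantified from total RNA of transfected HepG2 cells 24 h post-dosing, via RT-PCR with fluorescent primer extension and capillary electrophoresis. Gain or loss of signal fitted against DMSO baseline.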

[9] = ATG_RORE_CIS: Attagene CIS-FACTORIAL HepG2 Assay for human RAR-related Orphan Receptor Element (RORE) (AID 2282959); details: HepG2 Attagene cis-factorial RORE reporter, mRNA; actives raise or lower the signal
Summary of the method: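 Transfect HepG2 with MRTUs; treat 24 h; extract RNA; RT with oligo(dT); PCR with reporter-specific primers; 6-FAM primer extension; HpaI digest 2 h at 37 C; capillary electrophoresis. Fit vs DMSO, bidirectional.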

[10] = ATG_Sox_CIS: Attagene CIS-FACTORIAL HepG2 Assay for human SRY-box transcription factor (SOX) (AID 2282960); details: HepG2 Attagene cis-factorial SOX reporter, mRNA; actives raise or lower the signal
Summary of the method: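 Fluorescence-labelled cDNA fragments from reporter transcripts, sized by CE, give the signal. Cells: HepG2, transiently transfected with cis-regulated reporter units. Exposure 24 h; DMSO negative control; bidirectional curve fitting.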

[11] = target: Transcription factor Sp1 (Homo sapiens) (UniProt P08047); assay: ATG_Sp1_CIS: Attagene CIS-FACTORIAL HepG2 Assay for human Specificity Protein 1 (Sp1) (AID 2282961); details: HepG2 Sp1 cis-reporter transcription, actives raise or lower the signal
Summary of the method: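 Chemicals are dosed onto HepG2 cells transfected with multiple cis-promoter reporter constructs, and after 24 h reporter RNA is reverse-transcribed, PCR-amplified and resolved by capillary electrophoresis for fluorescence quantitation; activity is scored up or down against DMSO.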

[12] = ATG_SREBP_CIS: Attagene CIS-FACTORIAL HepG2 Assay for human Sterol Regulatory Element Binding (SREBP) (AID 2282962); details: HepG2 Attagene cis-factorial SREBP reporter, mRNA; actives raise or lower the signal
Summary of the method: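 Endogenous SREBP activity read as cis-element-driven reporter transcript in transiently transfected HepG2, 24 h post-dosing; quantified via RT-PCR plus capillary electrophoresis of fluorescent fragments. Gain or loss of signal fitted relative to DMSO baseline.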

[13] = ATG_TA_CIS: Attagene CIS-FACTORIAL HepG2 Assay for human TA Basal Promoter (AID 2282964); details: HepG2 Attagene CIS-factorial TA basal promoter reporter; actives raise or lower the signal
Summary of the method: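 HepG2 cells transiently transfected with multiple reporter units under cis promoter elements, reporting endogenous transcription factor activity; this endpoint tracks the TA basal promoter as background control. Reporter mRNA after 24 h dosing measured by RT-PCR/capillary electrophoresis; bidirectional fits versus DMSO.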

[14] = ATG_TCF_b_cat_CIS: Attagene CIS-FACTORIAL HepG2 Assay for human T-Cell-Factor with beta-catenin (TCF/b-cat) (AID 2282965); details: HepG2 TCF/beta-catenin cis-reporter transcription, actives raise or lower the signal
Summary of the method: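 Cells of the HepG2 line carry transiently transfected reporter units whose promoters respond to endogenous factors. Twenty-four hours post-dosing, reporter mRNA induction is measured by fluorescent RT-PCR and capillary electrophoresis, with DMSO as baseline.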

[15] = ATG_TAL_CIS: Attagene CIS-FACTORIAL HepG2 Assay for human TAL Basal Promoter (AID 2282966); details: HepG2 Attagene cis-factorial TAL promoter reporter; actives raise or lower the signal;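 further: background control endpoint measuring basal TAL promoter reporter mRNA not a specific factor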
Summary of the method: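 Background-control endpoint: basal TAL promoter reporter transcripts in transiently transfected HepG2, measured 24 h after dosing. Read-out by RT-PCR with fluorescent primer extension and capillary electrophoresis; gain or loss of signal fitted relative to DMSO.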

[16] = target: Hepatocyte nuclear factor 6 (Homo sapiens) (UniProt Q9UBC0); assay: ATG_HNF6_CIS: Attagene CIS-FACTORIAL HepG2 Assay for human Hepatocyte Nuclear Factor 6 (HNF6) (AID 2282952); details: HepG2 Attagene cis-factorial HNF6 reporter transcription; actives raise or lower the signal
Summary of the method: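 Endogenous factor activity read in transiently transfected HepG2 via promoter-regulated reporter transcripts. RNA harvested 24 h post-dosing, reverse-transcribed, PCR-amplified, FAM-labelled, HpaI-digested and resolved by capillary electrophoresis; fitted in both directions against DMSO.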

[17] = ATG_PPRE_CIS: Attagene CIS-FACTORIAL HepG2 Assay for human Peroxisome Proliferator-activated Response Element (PPRE) (AID 2282958); details: HepG2 PPRE cis-element reporter, Attagene transcription factor profiling; actives raise or lower the signal
Summary of the method: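 DMSO served as negative control and baseline for bidirectional curve fitting. Signal came from PPRE-regulated reporter mRNA in HepG2 cells, measured 24 h post-dosing by RT-PCR, 6-FAM primer extension and capillary electrophoresis.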

[18] = target: Signal transducer and activator of transcription 3 (Homo sapiens) (UniProt P40763); assay: ATG_STAT3_CIS: Attagene CIS-FACTORIAL HepG2 Assay for human Signal Transducer and Activator of Transcription 3 (STAT3) (AID 2282963); details: HepG2, Attagene cis-factorial STAT3 reporter transcription; actives raise or lower the signal
Summary of the method: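 Fluorescence intensity of 6-FAM-labelled reporter fragments, separated by capillary electrophoresis after RT-PCR, gave the signal. Cells were HepG2 transfected with cis-element reporter units and treated 24 h; fitting was bidirectional relative to DMSO.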

[19] = ATG_GRE_CIS: Attagene CIS-FACTORIAL HepG2 Assay for human Glucocorticoid Response Elements (GRE) (AID 2282947); details: HepG2 GRE cis-reporter, Attagene multiplex mRNA; actives raise or lower the signal
Summary of the method: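 Fluorescence intensity of reporter-specific cDNA fragments, separated by capillary electrophoresis, provides the signal. Constructs carry cis-regulating promoters in transiently transfected HepG2 liver cells; 24 h incubation; fitting is bidirectional against DMSO.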

[20] = ATG_PBREM_CIS: Attagene CIS-FACTORIAL HepG2 Assay for human Phenobarbital-responsive Enhancer Module (PBREM) (AID 2282955); details: HepG2 PBREM cis-reporter, Attagene multiplexed transcription; actives raise or lower the signal
Summary of the method: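 Multiplexed cis-reporter readout in human hepatoma HepG2 cells; PBREM-regulated transcript quantified after 24 h exposure by fluorescent RT-PCR fragment analysis. Signal changes up or down fitted relative to DMSO.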

Measured: AC50

Hypoxia-inducible factor 1-alpha (Homo sapiens), sequence (Q16665 whole entry, looked up): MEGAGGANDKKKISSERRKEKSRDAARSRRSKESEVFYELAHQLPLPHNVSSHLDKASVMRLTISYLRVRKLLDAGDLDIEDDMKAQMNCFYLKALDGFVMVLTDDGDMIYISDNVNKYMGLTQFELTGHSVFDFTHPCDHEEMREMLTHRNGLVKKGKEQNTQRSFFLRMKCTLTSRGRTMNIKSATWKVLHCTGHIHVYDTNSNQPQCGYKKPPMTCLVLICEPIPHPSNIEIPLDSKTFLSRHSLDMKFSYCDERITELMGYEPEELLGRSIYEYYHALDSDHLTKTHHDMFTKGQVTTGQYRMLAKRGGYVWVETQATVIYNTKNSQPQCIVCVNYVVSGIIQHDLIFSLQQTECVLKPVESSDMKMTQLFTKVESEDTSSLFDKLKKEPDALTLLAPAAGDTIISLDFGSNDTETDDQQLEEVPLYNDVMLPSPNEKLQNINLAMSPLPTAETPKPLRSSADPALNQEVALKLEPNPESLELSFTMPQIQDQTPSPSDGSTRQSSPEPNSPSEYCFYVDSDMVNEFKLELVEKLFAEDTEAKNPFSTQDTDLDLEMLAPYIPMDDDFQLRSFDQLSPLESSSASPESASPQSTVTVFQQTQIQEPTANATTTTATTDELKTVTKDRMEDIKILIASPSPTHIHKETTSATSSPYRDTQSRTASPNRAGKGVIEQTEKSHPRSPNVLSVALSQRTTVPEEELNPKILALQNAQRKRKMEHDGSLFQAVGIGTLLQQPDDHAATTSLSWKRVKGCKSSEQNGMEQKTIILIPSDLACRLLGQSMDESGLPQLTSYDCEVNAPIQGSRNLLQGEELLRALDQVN
Transcription factor Sp1 (Homo sapiens), sequence (P08047 whole entry, looked up): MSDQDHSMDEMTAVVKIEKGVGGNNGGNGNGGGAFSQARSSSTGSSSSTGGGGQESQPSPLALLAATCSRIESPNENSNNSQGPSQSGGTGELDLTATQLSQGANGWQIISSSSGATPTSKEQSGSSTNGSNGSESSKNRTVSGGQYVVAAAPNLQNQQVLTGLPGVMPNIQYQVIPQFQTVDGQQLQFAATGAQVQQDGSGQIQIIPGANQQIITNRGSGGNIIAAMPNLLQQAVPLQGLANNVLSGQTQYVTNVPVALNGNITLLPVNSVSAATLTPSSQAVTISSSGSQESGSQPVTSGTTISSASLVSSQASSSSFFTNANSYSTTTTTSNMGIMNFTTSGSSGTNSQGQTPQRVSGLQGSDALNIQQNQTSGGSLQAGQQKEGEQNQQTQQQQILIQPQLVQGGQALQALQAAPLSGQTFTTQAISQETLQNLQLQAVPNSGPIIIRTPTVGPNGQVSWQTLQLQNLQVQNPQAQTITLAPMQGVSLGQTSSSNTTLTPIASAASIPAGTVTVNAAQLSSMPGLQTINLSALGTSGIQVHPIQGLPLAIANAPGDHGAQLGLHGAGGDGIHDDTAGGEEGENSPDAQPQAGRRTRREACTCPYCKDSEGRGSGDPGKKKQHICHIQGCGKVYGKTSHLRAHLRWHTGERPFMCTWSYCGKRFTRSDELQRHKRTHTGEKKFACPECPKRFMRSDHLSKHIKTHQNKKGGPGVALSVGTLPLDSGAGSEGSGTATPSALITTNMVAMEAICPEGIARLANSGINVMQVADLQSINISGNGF
Hepatocyte nuclear factor 6 (Homo sapiens), sequence (Q9UBC0 whole entry, looked up): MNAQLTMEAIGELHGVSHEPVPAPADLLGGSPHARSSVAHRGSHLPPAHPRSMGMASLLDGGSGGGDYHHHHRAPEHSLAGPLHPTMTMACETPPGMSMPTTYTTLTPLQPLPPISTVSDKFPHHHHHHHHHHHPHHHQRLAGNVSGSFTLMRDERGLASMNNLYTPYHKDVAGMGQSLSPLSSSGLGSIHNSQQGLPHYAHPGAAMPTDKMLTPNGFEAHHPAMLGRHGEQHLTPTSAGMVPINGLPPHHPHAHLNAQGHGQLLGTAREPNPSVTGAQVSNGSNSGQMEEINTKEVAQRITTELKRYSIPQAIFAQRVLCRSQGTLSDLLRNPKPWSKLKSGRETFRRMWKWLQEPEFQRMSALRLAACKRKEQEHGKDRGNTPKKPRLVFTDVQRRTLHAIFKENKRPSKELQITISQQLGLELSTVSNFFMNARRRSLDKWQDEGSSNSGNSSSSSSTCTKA
Paired box protein Pax-6 (Homo sapiens), sequence (P26367 whole entry, looked up): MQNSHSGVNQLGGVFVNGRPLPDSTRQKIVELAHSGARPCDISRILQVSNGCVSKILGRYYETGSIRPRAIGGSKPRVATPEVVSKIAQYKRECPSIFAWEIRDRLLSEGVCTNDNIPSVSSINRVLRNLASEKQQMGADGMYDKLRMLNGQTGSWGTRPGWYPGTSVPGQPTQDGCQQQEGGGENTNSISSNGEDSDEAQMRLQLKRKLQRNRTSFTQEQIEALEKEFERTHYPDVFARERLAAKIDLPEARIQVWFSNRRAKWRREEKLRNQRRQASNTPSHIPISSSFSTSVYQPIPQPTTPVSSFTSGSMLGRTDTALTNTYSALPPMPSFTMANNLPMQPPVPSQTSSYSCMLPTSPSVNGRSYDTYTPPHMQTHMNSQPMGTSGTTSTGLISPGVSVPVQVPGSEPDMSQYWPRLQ
Heat shock factor protein 1 (Homo sapiens), sequence (Q00613 whole entry, looked up): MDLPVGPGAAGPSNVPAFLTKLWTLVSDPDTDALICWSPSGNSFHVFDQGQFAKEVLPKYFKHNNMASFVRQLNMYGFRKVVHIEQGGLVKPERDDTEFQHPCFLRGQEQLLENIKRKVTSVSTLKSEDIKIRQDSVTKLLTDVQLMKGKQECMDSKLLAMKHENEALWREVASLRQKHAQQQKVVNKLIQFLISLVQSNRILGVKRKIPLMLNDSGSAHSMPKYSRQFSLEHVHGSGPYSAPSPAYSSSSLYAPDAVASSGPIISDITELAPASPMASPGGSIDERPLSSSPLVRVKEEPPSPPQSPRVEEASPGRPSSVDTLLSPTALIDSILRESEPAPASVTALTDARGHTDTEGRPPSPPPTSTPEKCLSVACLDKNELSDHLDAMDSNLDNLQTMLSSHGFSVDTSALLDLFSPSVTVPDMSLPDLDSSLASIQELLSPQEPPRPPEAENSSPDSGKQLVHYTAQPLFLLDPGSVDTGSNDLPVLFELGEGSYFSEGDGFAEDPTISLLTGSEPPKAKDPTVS
Signal transducer and activator of transcription 3 (Homo sapiens), sequence (P40763 whole entry, looked up, the tested form may be a part): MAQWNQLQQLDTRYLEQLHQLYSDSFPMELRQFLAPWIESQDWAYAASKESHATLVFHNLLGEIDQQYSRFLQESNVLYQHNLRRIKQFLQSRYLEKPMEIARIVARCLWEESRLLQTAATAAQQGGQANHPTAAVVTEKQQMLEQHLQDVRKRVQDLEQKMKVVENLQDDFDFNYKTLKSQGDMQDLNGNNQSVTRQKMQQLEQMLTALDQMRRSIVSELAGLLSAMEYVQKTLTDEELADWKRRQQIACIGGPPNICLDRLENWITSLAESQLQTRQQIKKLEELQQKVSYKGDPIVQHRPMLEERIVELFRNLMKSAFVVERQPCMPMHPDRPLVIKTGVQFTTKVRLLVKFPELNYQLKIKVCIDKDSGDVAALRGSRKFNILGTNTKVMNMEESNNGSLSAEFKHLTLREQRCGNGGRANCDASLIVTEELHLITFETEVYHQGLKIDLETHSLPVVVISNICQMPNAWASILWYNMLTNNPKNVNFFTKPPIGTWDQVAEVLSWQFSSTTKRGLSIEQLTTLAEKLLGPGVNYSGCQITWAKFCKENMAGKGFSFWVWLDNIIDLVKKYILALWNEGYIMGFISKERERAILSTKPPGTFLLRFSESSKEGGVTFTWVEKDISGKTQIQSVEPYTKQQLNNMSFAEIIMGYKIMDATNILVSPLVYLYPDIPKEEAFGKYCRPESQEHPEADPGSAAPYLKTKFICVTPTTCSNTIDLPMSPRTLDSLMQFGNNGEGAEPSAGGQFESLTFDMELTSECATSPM

Cc1ccc(O)cc1C
not listed: [16] | [17] | [18] | [19] | [20]
inactive: all other assays above

COCCOCCO
not listed: [3] | [10] | [19] | [20]
inactive: all other assays above

CC(=O)CCc1ccc2c(c1)OCO2
active: [8] 27.9 µM
not listed: [3] | [10]
inactive: all other assays above

CCCCc1ccc(O)cc1
active: [4] 164 µM | [5] 139 µM
not listed: [3] | [18]
inactive: all other assays above

CCOP(=O)(O)C(N)=O
active: [8] 47.9 µM
not listed: [3] | [9] | [20]
inactive: all other assays above

CC(C)(C)c1ccc(O)cc1
active: [4] 76.7 µM | [6] 164 µM | [7] 174 µM | [8] 26 µM | [10] 175 µM | [11] 175 µM | [12] 26.8 µM | [14] 148 µM
not listed: [16] | [17] | [19] | [20]
inactive: all other assays above

CO/N=C(/C(=O)OC)c1ccccc1COc1ccccc1C
active: [4] 100 µM | [5] 150 µM | [6] 100 µM | [7] 70.1 µM | [8] 4.57 µM | [9] 36.5 µM
not listed: [3] | [10] | [17] | [20]
inactive: all other assays above

CSC(C)(C)C=NO
not listed: [3] | [8] | [18] | [20]
inactive: all other assays above

CCCCCCCc1ccc(O)cc1
active: [8] 8.05 µM and 14.2 µM and 16.6 µM
inactive: [19] | [1] | [2] | [4] | [16] | [5] | [6] | [7] | [8] | [17] | [9] | [10] | [11] | [12] | [18] | [13] | [14] | [15]

CCOP(=S)(Oc1ccc([N+](=O)[O-])cc1)c1ccccc1 (stereo unspecified)
active: [8] 1.22 µM | [12] 27.2 µM
not listed: [5] | [9] | [10] | [18] | [19]
inactive: all other assays above

O=P(OCC(Br)CBr)(OCC(Br)CBr)OCC(Br)CBr (stereo unspecified)
active: [1] 10.3 µM | [4] 16.3 µM | [6] 24.9 µM | [7] 19.6 µM | [12] 22.9 µM | [13] 11.8 µM
inactive: [19] | [2] | [16] | [5] | [17] | [11] | [14] | [15]

COP(N)(=S)OC
active: [8] 47 µM
not listed: [3] | [10] | [20]
inactive: all other assays above

CC(Cl)(Cl)C(=O)O
not listed: [3] | [10] | [18] | [20]
inactive: all other assays above

CCOP(=S)(NC(C)C)Oc1ccccc1C(=O)OC(C)C (stereo unspecified)
active: [1] 41.7 µM | [6] 59.9 µM | [9] 46.6 µM
not listed: [3] | [8]
inactive: all other assays above

CCOP(=S)(S)OCC
active: [5] 157 µM | [8] 57.5 µM
not listed: [3] | [18]
inactive: all other assays above

c1ccc(OP(Oc2ccccc2)Oc2ccccc2)cc1
active: [8] 39.7 µM | [14] 100 µM
not listed: [3] | [17] | [18]
inactive: all other assays above
